# Legend:
# [1] = biological target: Death-associated protein kinase 1 (Homo sapiens) (UniProt P53355); conditions: at 10 µM
# [2] = biological target: Death-associated protein kinase 2 (Homo sapiens) (UniProt Q9UIK4); conditions: at 1 µM
# [3] = biological target: Death-associated protein kinase 2 (Homo sapiens) (UniProt Q9UIK4); conditions: at 10 µM
# [4] = biological target: T1, Serine/threonine-protein kinase DCLK2 (Homo sapiens) (UniProt Q8N568); conditions: at 1 µM
# T1 sequence (whole entry): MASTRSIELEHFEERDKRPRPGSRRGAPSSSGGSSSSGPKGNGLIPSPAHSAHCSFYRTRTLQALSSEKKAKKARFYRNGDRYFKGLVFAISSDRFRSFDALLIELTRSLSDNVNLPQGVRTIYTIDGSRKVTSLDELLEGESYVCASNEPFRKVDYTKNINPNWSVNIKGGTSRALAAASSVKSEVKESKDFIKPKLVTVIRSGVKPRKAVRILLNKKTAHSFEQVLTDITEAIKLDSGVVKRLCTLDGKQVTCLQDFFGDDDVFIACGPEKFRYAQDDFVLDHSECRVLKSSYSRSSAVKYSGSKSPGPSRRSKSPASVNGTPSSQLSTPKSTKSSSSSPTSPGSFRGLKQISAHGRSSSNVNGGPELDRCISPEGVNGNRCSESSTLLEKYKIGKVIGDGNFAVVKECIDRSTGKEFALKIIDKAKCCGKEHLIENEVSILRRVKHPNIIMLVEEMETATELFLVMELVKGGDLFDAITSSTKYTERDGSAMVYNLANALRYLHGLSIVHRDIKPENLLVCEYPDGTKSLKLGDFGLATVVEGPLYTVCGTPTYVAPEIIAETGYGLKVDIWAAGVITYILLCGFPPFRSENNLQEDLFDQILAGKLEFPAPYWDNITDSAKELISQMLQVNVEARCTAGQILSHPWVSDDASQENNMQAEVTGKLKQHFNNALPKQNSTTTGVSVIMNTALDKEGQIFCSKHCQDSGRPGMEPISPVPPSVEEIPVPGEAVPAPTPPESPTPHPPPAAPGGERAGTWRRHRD
# [5] = biological target: T1, Serine/threonine-protein kinase DCLK2 (Homo sapiens); conditions: at 10 µM
# [6] = biological target: T2, Discoidin domain-containing receptor 2 (Homo sapiens) (UniProt Q16832); conditions: at 1 µM
# T2 sequence (whole entry): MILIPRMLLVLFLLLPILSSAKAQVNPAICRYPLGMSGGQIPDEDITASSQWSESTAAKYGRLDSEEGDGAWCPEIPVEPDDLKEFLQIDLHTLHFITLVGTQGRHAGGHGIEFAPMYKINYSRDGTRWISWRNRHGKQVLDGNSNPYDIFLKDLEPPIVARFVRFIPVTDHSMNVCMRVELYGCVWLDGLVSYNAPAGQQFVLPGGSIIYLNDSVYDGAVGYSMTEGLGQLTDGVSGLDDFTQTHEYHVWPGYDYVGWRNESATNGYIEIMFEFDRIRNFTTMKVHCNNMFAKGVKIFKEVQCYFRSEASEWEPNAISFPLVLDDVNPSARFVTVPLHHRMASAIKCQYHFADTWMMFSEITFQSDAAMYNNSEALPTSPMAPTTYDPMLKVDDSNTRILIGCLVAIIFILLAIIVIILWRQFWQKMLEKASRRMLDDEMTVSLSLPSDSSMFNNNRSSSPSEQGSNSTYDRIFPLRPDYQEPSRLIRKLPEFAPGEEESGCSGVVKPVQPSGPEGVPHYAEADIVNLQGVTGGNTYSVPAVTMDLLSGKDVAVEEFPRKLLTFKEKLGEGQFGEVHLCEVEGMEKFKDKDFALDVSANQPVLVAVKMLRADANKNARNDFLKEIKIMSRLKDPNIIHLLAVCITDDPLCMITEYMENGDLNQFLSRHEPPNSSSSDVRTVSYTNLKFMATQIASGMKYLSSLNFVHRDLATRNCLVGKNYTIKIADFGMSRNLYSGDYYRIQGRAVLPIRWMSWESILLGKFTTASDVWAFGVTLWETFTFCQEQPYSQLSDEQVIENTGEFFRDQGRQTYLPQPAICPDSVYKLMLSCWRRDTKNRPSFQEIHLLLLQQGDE
# [7] = biological target: T2, Discoidin domain-containing receptor 2 (Homo sapiens); conditions: at 10 µM
# [8] = biological target: T3, Myotonin-protein kinase (Homo sapiens) (UniProt Q09013); conditions: at 1 µM
# T3 sequence (whole entry): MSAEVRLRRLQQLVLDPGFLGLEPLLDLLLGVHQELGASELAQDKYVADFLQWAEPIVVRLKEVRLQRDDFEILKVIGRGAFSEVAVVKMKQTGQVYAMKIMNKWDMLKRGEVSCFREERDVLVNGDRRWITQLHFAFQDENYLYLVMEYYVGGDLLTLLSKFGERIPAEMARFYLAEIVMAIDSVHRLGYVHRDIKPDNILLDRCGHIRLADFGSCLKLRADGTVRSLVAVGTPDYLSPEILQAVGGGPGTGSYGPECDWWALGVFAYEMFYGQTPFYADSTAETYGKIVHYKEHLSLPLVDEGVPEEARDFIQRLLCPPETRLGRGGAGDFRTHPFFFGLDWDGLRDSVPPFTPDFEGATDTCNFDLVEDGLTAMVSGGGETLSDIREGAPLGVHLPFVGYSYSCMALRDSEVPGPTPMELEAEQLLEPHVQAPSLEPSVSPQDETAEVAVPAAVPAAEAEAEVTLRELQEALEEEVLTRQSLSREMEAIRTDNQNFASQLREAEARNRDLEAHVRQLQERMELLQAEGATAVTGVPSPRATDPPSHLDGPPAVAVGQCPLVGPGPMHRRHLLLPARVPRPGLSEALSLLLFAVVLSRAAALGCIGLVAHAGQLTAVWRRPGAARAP
# [9] = biological target: T3, Myotonin-protein kinase (Homo sapiens); conditions: at 10 µM
# [10] = biological target: T4, Serine/threonine-protein kinase 17A (Homo sapiens) (UniProt Q9UEE5); conditions: at 1 µM
# T4 sequence (whole entry): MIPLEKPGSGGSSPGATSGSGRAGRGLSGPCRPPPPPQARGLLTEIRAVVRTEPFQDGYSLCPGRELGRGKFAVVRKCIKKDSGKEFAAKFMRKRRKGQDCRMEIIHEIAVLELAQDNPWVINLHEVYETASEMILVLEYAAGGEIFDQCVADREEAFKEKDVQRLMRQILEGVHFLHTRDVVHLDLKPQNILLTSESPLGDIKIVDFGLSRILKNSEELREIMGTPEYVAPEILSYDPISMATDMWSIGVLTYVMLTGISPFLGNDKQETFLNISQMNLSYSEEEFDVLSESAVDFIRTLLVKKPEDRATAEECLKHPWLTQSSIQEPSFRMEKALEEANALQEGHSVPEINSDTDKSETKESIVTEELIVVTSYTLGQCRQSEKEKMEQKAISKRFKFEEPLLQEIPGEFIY
# [11] = biological target: T4, Serine/threonine-protein kinase 17A (Homo sapiens); conditions: at 10 µM
# [12] = biological target: T5, Dual specificity tyrosine-phosphorylation-regulated kinase 2 (Homo sapiens) (UniProt Q92630); conditions: at 1 µM
# T5 sequence (whole entry): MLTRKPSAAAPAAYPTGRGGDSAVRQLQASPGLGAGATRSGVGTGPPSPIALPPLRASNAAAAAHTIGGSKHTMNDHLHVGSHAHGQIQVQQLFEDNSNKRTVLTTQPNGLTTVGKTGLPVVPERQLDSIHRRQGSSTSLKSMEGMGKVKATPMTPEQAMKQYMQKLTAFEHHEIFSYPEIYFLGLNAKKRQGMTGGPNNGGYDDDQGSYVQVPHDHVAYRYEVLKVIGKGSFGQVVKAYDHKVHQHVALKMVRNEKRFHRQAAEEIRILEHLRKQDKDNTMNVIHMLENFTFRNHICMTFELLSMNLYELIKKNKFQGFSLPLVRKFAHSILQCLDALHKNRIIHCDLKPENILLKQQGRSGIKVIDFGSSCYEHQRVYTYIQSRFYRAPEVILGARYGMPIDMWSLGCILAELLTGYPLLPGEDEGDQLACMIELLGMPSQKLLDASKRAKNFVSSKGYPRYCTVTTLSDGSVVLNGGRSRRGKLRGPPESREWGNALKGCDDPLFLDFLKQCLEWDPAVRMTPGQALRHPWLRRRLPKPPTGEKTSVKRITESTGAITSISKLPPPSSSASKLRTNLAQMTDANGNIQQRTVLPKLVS
# [13] = biological target: T5, Dual specificity tyrosine-phosphorylation-regulated kinase 2 (Homo sapiens); conditions: at 10 µM
# [14] = biological target: T6, Ephrin type-A receptor 1 (Homo sapiens) (UniProt P21709); conditions: at 1 µM
# T6 sequence (whole entry): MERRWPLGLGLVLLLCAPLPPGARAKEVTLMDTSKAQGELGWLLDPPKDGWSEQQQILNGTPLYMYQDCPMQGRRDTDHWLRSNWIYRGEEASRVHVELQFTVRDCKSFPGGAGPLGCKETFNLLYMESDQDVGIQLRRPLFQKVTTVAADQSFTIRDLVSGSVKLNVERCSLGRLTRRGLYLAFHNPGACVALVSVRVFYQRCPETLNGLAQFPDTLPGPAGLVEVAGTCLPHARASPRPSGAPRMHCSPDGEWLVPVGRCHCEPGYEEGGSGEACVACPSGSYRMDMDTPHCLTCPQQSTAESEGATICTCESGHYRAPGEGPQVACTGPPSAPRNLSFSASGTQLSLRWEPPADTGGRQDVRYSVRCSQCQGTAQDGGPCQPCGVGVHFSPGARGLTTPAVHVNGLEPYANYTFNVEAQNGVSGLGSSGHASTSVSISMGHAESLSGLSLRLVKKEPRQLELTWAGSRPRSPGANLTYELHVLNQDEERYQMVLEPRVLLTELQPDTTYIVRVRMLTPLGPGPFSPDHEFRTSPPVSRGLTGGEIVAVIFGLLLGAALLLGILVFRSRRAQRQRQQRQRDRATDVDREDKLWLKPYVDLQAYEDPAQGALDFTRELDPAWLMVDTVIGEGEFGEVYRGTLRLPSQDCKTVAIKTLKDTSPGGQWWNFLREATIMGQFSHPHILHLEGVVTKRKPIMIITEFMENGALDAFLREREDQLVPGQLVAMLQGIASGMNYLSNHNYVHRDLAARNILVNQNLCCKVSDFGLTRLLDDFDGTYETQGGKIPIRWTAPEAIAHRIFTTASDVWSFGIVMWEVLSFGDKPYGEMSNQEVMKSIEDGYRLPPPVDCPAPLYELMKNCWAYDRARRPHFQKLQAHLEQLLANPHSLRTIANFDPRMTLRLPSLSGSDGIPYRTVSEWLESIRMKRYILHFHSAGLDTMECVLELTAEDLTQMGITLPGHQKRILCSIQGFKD
# [15] = biological target: T6, Ephrin type-A receptor 1 (Homo sapiens); conditions: at 10 µM
# [16] = biological target: Ephrin type-A receptor 2 (Homo sapiens) (UniProt P29317); conditions: at 1 µM
# [17] = biological target: Ephrin type-A receptor 2 (Homo sapiens) (UniProt P29317); conditions: at 10 µM
# [18] = biological target: T7, Ephrin type-A receptor 3 (Homo sapiens) (UniProt P29320); conditions: at 1 µM
# T7 sequence (whole entry): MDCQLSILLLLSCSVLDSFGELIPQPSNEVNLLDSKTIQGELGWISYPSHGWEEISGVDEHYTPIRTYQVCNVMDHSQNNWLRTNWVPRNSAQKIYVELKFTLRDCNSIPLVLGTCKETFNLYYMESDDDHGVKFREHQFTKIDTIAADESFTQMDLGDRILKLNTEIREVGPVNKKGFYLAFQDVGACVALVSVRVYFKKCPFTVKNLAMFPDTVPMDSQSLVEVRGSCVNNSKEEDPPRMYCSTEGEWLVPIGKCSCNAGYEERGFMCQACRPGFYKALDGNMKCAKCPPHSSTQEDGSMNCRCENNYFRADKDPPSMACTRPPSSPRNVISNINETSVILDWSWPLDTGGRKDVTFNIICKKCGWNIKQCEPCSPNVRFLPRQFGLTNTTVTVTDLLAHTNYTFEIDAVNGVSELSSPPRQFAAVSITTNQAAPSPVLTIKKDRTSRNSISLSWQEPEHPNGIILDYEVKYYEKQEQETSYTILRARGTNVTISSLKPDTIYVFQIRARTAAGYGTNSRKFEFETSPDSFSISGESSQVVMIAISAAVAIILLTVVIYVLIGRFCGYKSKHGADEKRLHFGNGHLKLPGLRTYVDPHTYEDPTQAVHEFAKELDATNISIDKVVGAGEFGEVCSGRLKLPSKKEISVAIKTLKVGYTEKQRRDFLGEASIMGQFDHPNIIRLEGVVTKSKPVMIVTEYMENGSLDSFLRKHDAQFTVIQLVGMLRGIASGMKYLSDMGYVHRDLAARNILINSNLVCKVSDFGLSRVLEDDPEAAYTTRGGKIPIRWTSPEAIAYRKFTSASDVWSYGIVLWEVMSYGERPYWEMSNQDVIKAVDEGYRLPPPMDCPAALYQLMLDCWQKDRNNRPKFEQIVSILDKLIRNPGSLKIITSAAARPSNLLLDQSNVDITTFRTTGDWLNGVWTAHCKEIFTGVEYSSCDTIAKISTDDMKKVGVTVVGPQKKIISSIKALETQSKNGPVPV
# [19] = biological target: Epidermal growth factor receptor (Homo sapiens) (UniProt P00533); conditions: at 1 µM
# [20] = biological target: Epidermal growth factor receptor (Homo sapiens) (UniProt P00533); conditions: at 10 µM
# Chain of Ephrin type-A receptor 2 (Homo sapiens) (P29317 whole entry): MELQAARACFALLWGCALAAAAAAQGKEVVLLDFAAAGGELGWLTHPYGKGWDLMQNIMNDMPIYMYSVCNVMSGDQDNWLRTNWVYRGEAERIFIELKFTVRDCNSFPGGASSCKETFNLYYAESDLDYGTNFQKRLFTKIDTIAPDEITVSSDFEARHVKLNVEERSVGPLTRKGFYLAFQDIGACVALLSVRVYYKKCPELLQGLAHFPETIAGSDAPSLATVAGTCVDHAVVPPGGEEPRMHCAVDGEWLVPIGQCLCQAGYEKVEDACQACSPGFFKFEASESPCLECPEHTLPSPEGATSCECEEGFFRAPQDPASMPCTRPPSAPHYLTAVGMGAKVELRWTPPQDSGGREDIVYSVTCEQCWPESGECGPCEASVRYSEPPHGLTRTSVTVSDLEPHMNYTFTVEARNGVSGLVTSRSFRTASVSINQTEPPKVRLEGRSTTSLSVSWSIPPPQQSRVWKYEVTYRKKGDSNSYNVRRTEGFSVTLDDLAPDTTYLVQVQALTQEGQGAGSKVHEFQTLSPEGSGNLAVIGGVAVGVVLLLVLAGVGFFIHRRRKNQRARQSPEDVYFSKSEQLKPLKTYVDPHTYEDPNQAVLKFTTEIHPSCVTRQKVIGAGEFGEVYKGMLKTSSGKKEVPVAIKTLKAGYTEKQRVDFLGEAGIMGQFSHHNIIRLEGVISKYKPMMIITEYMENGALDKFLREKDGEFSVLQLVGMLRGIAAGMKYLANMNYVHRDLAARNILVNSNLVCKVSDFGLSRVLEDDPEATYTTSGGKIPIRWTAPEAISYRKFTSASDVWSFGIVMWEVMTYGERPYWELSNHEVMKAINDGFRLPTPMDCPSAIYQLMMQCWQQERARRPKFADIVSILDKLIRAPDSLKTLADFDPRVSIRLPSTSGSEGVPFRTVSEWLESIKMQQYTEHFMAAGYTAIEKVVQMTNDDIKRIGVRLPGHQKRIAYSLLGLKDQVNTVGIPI
# Chain of Death-associated protein kinase 2 (Homo sapiens) (Q9UIK4 whole entry, looked up): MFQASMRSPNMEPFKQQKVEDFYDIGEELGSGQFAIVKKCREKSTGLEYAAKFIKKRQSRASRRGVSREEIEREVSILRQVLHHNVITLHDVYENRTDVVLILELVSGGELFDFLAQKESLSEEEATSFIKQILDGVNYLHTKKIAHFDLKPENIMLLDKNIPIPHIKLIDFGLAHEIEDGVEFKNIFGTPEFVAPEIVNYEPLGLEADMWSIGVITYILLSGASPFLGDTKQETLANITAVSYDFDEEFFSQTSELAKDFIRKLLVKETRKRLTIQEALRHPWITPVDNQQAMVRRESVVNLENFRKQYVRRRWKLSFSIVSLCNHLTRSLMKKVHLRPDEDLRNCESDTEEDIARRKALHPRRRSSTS
# Chain of Death-associated protein kinase 1 (Homo sapiens) (P53355 whole entry, looked up): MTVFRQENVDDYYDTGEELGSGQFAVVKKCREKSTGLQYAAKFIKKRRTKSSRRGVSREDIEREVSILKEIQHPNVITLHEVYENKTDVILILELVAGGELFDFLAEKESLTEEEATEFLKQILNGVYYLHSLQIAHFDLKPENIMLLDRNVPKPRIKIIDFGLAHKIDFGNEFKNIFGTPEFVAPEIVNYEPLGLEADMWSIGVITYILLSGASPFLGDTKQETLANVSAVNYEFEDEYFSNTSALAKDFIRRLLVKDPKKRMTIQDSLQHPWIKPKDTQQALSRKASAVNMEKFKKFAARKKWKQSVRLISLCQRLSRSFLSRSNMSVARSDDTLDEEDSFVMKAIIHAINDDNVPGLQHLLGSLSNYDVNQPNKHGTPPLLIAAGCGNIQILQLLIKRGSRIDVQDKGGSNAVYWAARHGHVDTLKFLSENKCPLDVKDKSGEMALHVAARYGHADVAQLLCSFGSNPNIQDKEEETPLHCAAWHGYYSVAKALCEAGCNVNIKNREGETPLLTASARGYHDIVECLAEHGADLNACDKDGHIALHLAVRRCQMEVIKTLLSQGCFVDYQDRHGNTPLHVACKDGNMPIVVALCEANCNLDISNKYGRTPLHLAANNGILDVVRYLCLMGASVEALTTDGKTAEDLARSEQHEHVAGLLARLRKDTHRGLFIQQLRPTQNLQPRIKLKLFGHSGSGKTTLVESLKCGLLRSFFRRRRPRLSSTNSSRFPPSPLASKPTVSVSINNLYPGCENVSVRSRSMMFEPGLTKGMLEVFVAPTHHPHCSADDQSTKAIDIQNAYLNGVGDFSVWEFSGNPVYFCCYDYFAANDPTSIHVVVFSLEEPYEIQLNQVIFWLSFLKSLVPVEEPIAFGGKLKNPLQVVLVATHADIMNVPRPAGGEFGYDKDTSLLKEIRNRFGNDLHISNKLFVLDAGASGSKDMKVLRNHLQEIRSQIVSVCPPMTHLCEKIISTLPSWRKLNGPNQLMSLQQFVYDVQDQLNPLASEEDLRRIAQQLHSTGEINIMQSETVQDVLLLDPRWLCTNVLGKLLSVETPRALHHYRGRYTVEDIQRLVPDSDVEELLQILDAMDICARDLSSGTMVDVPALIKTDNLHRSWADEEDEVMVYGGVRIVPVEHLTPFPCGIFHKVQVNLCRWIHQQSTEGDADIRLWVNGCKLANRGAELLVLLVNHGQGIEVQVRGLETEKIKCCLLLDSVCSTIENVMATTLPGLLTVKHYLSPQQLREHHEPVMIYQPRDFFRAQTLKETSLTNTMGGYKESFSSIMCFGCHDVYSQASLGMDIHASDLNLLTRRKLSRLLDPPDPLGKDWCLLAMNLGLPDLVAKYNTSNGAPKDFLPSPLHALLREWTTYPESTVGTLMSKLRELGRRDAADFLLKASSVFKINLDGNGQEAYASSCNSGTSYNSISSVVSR
# Chain of Epidermal growth factor receptor (Homo sapiens) (P00533 whole entry): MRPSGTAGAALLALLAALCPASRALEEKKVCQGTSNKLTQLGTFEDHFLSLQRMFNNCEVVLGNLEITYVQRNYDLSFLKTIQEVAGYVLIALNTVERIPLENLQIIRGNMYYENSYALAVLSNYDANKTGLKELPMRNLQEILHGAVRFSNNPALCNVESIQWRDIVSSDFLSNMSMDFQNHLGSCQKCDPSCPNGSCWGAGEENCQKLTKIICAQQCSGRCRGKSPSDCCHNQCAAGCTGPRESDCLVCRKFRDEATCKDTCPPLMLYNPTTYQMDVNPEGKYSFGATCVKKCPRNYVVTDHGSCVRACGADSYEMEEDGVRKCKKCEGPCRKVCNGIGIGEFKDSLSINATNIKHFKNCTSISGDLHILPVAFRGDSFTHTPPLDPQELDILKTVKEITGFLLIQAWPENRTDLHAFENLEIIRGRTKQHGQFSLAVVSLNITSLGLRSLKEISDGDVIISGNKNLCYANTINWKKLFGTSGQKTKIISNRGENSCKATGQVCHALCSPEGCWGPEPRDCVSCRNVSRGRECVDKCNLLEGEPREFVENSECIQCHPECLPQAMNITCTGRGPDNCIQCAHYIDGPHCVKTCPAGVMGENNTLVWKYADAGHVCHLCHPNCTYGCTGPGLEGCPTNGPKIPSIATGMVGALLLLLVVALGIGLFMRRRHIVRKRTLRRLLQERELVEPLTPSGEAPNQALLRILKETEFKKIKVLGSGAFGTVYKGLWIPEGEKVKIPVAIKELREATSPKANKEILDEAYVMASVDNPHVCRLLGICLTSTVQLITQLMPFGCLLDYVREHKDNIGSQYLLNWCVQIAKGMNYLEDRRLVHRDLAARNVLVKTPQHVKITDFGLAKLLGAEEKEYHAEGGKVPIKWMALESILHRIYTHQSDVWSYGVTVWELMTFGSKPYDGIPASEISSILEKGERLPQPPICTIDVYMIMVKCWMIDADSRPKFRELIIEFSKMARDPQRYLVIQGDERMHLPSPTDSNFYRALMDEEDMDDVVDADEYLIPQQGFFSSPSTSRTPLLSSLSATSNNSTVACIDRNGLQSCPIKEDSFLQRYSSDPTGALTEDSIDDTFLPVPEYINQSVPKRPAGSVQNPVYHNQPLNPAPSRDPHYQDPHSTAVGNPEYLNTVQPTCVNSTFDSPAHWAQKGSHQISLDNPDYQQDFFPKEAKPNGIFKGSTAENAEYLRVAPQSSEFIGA
Compound,residual activity [1] [%],residual activity [2] [%],residual activity [3] [%],residual activity [4] [%],residual activity [5] [%],residual activity [6] [%],residual activity [7] [%],residual activity [8] [%],residual activity [9] [%],residual activity [10] [%],residual activity [11] [%],residual activity [12] [%],residual activity [13] [%],residual activity [14] [%],residual activity [15] [%],residual activity [16] [%],residual activity [17] [%],residual activity [18] [%],residual activity [19] [%],residual activity [20] [%]
O=C1NC(=O)c2c1c1c3ccccc3[nH]c1c1[nH]c3cc(Br)ccc3c21,92,98,71,83,96,101,98,115,97,67,4,100,75,96,86,98,114,93,,
CC(C)n1cnc2c(NCc3ccccc3)nc(NCCCO)nc21,82,101,92,100,102,87,91,94,87,107,134,99,89,99,91,102,112,101,-1,-2

# From ChEMBL document CHEMBL2218924, “A broad activity screen in support of a chemogenomic map for kinase signalling research and drug discovery” (Biochem J, 2013)
